This is an account of results in PubChem BioAssay.

Calls of active or inactive are those of the source.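 How the source made its calls: active means mean duplicate potentiation above the buffer control mean plus 5 SD of buffer wells; inactive means the rest.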

Chain of Potassium voltage-gated channel subfamily KQT member 2 (Rattus norvegicus) (O88943 whole entry, looked up): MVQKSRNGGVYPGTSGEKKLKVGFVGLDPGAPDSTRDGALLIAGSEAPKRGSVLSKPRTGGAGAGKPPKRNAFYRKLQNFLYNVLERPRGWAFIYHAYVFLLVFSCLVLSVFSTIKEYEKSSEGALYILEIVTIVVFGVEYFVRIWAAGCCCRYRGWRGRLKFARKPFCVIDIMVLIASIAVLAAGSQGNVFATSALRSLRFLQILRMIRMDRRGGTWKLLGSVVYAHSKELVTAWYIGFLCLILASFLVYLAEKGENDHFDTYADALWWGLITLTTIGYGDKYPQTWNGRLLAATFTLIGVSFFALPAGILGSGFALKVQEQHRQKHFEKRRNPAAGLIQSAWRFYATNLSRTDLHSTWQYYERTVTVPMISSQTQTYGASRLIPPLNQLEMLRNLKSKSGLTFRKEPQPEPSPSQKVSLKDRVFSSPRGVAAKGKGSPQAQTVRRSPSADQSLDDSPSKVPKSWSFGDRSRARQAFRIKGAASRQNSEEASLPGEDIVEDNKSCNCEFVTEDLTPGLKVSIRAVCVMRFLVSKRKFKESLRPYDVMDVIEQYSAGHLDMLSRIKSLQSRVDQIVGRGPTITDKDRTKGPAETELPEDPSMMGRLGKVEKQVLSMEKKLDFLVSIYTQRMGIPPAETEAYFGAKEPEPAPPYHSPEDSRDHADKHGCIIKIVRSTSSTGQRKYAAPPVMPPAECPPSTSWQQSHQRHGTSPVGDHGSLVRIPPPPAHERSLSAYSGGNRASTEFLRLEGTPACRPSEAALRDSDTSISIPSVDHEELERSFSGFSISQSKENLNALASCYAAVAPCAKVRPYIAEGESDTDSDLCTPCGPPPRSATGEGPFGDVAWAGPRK

This assay concerns the target Potassium voltage-gated channel subfamily KQT member 2 (Rattus norvegicus) (UniProt O88943). In words: KCNQ2 thallium flux enhancement – KCNQ2-CHO-K1 cells, selectivity assay for KCNQ1 potentiator project (AID 493009).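 Further: assay conditions were tuned for KCNQ1 rather than KCNQ2 modulators; signal is max minus min fluorescence divided by baseline after thallium stimulus.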 As to conditions: FluxOR thallium flux fluorescence, at 10 µM; active compounds read high, scaled: buffer 0, activator control 100.
Turning to `CC1CCCC(NC(=S)NC(=O)c2ccccc2Br)C1C` (stereo not drawn), the result was inactive.

Turning to `Cc1cc(SCNC(=O)c2ccccc2)ncn1`, the outcome was inactive.

On to `CCC1CCCCN1C(=S)NC(=O)c1cccs1` (stereo not drawn), for which the potentiation was 493% (active).

Turning to `C/C(=N\NC(=S)Nc1ccc(C)cc1)c1cc2ccccc2o1`, the potentiation is 169% (active).

As for `COc1cccc(-c2nnc(Nc3nc4c(F)cccc4s3)o2)c1`, the potentiation was 280% (active).

Regarding `CN(C)S(=O)(=O)c1ccc(Cl)c(NC(=O)CN2CCCCCC2)c1`, the result was inactive.

Turning to `Cc1cnc(NC(=O)c2ccc(-c3nc4ccccc4s3)o2)s1`, the outcome was inactive.

Take `COCCCNC(=O)CC(NS(=O)(=O)c1ccc(F)cc1)c1ccc(OC)cc1` (stereo not drawn): the result was inactive.

For the molecule `O=C(/C=C/c1ccc(Br)cc1)NC(=S)Nc1ccc(S(=O)(=O)Nc2nccs2)cc1`, the outcome was inactive.

`C/C(=N\NC(=O)C1COc2ccccc2O1)c1ccc(N2CCOCC2)cc1` (stereo not drawn): the outcome was inactive.

On to `CCCCCCCCCCCC(=O)NC(Cc1ccc(OC)c([N+](=O)[O-])c1)C(=O)O` (stereo not drawn), for which the potentiation is 349% (active).

For `CCCc1cc(=O)n2[nH]cc(-c3ccc(Cl)cc3)c2n1`, the potentiation is 164% (active).

As for `CSc1nc(Nc2ccc(Cl)cc2)c(C#N)c(=O)[nH]1`, the outcome was inactive.

Regarding `S=c1nn[nH]n1C12CC3CC(CC(C3)C1)C2`, the potentiation was 210% (active).

Consider `O=c1c2c(-c3ccco3)csc2nc(SCc2cn3cccnc3n2)n1-c1ccccc1`, for which the outcome was inactive.

As for `O=C(NC(=S)Nc1ccc2c(c1)OCCO2)c1ccco1`, the potentiation was 260% (active).

Turning to `O=C(N/N=C/c1ccccn1)c1sc2ccccc2c1Cl`, the potentiation was 207% (active).

Turning to `COc1cc(CNCCN2CCOCC2)ccc1OCc1ccc(Cl)cc1Cl`, the outcome was inactive.
